The source of these data is paper PMC4081100, “A DNA-binding-site landscape and regulatory network analysis for NAC transcription factors in Arabidopsis thaliana”.

Holding throughout (assay): universal protein binding microarray (PBM); transcription factors of Arabidopsis thaliana; high values mean tight binding
One test deals with T1, GST-ANAC092(1-176) (Arabidopsis thaliana, UniProt Q9FKA0 1-176).
T1 sequence: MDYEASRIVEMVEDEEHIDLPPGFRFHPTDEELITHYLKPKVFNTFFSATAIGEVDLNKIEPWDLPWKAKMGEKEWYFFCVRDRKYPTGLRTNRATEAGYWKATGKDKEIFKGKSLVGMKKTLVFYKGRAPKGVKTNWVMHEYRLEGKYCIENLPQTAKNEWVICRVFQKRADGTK
The following applies: protein: recombinant; tags: GST; chain copies: 2; dsDNA, one strand shown. The essentials:
(§1)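 Protein amounts were determined by A280 or anti-GST western blot after glutathione–Sepharose 4B purification of GST-tagged proteins induced in cells, with zinc acetate included for zinc-finger proteins. Duplicate runs at 200 to 500 nM final were done on custom all-10-mer Agilent 4 × 180K arrays made double-stranded by primer extension. The normalised enrichment score (E-score) over gapped and ungapped 8-mers is the measure of binding.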

The next test concerns the target T2, GST-ANAC019 NAC domain (Arabidopsis thaliana, UniProt Q9C932 14-162).
T2 sequence: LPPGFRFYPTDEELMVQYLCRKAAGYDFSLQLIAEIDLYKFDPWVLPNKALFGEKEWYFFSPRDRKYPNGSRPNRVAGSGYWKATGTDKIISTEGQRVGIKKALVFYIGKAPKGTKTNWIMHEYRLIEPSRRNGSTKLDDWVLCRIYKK
The following applies: protein: recombinant; tags: GST; chain copies: 2; dsDNA, one strand shown. The gist of the method:
as §1

In another test the target is T3, GST-ANAC055(1-171) (Arabidopsis thaliana, UniProt Q9LDY8 1-171).
T3 sequence: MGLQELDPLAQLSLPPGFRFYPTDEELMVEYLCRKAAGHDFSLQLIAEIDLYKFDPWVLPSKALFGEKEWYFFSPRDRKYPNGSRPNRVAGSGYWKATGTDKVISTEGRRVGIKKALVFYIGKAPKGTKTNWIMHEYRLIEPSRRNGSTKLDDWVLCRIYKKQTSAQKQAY
The following applies: protein: recombinant; tags: GST; chain copies: 2; dsDNA, one strand shown. The essentials: as §1

In another test the target is T4, GST-ATAF1 NAC domain (Arabidopsis thaliana, UniProt Q39013 7-158).
T4 sequence: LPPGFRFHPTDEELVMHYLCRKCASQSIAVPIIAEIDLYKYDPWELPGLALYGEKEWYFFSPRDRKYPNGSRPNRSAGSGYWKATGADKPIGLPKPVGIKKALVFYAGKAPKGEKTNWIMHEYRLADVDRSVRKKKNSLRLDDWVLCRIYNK
The following applies: protein: recombinant; tags: GST; chain copies: 2; dsDNA, one strand shown. The gist of the method:
as §1

For test [1], the target named is T5, GST-ANAC092(1-285) full length (Arabidopsis thaliana, UniProt Q9FKA0 1-285).
T5 sequence: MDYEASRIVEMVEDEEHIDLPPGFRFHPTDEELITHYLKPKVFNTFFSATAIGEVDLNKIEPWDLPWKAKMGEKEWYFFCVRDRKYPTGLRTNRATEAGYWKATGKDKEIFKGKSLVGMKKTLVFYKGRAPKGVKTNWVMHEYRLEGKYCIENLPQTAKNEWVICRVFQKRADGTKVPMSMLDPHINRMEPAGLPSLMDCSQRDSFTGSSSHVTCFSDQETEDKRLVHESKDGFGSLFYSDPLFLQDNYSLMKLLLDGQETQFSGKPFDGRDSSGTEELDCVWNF
Particulars: protein: recombinant; tags: GST; chain copies: 2; dsDNA, one strand shown. The essentials:
as §1

The next test has as its target T6, GST-SND1(1-203) (Arabidopsis thaliana, UniProt Q9LPI7 1-203).
T6 sequence: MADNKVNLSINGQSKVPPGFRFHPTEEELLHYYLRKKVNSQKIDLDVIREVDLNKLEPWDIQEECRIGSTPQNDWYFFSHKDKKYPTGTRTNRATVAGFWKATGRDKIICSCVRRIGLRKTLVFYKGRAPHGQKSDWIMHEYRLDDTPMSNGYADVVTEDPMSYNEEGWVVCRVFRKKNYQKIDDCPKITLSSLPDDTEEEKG
The following applies: protein: recombinant; tags: GST; chain copies: 2; dsDNA, one strand shown. The gist of the method: as §1

Another test concerns the target T7, GST-VND3 NAC domain (Arabidopsis thaliana, UniProt Q9FH59 12-162).
T7 sequence: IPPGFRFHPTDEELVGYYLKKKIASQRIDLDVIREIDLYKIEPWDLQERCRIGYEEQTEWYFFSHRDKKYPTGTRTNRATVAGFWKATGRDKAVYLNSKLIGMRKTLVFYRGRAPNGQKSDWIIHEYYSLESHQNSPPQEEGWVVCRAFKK
Particulars: protein: recombinant; tags: GST; chain copies: 2; dsDNA, one strand shown. The gist of the method: as §1

The target of the next test is GST-WRKY1(266-371) (Arabidopsis thaliana, UniProt Q9SI37 266-371). The following applies: protein: recombinant; tags: GST; dsDNA, one strand shown. The gist of the method:
as §1

The next test addresses GST-NTL6(1-168) (Arabidopsis thaliana, UniProt Q9SCK6 1-168). Particulars: protein: recombinant; tags: GST; chain copies: 2; dsDNA, one strand shown. The essentials: as §1
A further test concerns the target T8, GST-NTL8 NAC domain (Arabidopsis thaliana, UniProt Q9XIN7 14-156).
T8 sequence: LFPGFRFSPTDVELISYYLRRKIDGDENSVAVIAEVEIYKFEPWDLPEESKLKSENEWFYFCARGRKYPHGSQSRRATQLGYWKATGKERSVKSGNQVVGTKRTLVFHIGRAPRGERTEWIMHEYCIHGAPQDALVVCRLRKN
The following applies: protein: recombinant; tags: GST; chain copies: 2; dsDNA, one strand shown. The essentials:
as §1

The target of another test is T9, GST-VND7 NAC domain (Arabidopsis thaliana, UniProt Q9C8W9 9-158).
T9 sequence: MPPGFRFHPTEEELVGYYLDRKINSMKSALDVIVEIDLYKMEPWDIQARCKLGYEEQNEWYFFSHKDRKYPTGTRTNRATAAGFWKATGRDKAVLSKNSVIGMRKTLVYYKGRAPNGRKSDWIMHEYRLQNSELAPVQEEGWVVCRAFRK
The following applies: protein: recombinant; tags: GST; chain copies: 2; dsDNA, one strand shown. The gist of the method: as §1

The next test has as its target T10, GST-NST2(1-184) (Arabidopsis thaliana, UniProt Q9M274 1-184).
T10 sequence: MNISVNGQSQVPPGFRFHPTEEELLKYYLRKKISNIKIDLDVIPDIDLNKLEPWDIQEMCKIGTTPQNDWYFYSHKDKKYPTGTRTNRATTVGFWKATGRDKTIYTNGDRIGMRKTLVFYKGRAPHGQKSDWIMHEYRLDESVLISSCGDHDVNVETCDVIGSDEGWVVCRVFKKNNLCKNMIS
The following applies: protein: recombinant; tags: GST; chain copies: 2; dsDNA, one strand shown. The gist of the method: as §1

A further test concerns the target T11, GST-NAP(1-166) (Arabidopsis thaliana, UniProt O49255 1-166).
T11 sequence: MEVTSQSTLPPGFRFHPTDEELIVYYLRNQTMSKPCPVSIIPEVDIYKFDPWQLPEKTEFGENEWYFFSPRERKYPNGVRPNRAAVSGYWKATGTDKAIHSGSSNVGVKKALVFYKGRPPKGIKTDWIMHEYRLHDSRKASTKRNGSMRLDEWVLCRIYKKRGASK
Particulars: protein: recombinant; tags: GST; chain copies: 2; dsDNA, one strand shown. The gist of the method: as §1

Chain of GST-WRKY1(266-371) (Q9SI37 266-371): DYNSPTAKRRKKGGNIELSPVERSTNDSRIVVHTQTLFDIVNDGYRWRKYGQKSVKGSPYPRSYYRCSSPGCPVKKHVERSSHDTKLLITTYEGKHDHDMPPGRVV
Chain of GST-NTL6(1-168) (Q9SCK6 1-168): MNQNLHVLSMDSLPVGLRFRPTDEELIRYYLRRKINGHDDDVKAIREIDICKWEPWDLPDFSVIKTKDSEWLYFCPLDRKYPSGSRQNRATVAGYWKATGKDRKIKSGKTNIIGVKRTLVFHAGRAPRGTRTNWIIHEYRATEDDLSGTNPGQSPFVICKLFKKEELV

Take TTGACCAA: the binding signal with GST-ANAC092(1-176) came to 0.232 E-score; in the test with GST-ANAC019 NAC domain, 0.063 E-score; in the test with GST-ANAC055(1-171), 0.0923 E-score; in the test with GST-ATAF1 NAC domain, 0.066 E-score; in test [1], 0.226 E-score; in the test with GST-SND1(1-203) it was 0.0845 E-score. In addition, the binding signal with GST-VND3 NAC domain worked out at 0.0958 E-score; in the test with GST-WRKY1(266-371), 0.491 E-score.
Consider CCTTACCC, for which the binding signal amounted to 0.366 E-score in the test with GST-NTL6(1-168); 0.0872 E-score in test [1]; 0.404 E-score with GST-NTL8 NAC domain; 0.167 E-score in the test with GST-SND1(1-203); 0.0668 E-score with GST-VND3 NAC domain; 0.0637 E-score with GST-VND7 NAC domain.
In the case of AAGGTCAA, the binding signal in the test with GST-ANAC092(1-176) came to 0.138 E-score; in the test with GST-NTL6(1-168), 0.252 E-score; with GST-ANAC055(1-171) it was 0.106 E-score; in the test with GST-ATAF1 NAC domain, 0.146 E-score; in test [1], 0.0845 E-score; with GST-NST2(1-184) it was 0.0822 E-score. For the same sequence, the binding signal in the test with GST-NTL8 NAC domain was determined as 0.0854 E-score; with GST-SND1(1-203), 0.144 E-score; with GST-VND3 NAC domain, 0.101 E-score; with GST-WRKY1(266-371), 0.484 E-score.
Turning to CACGCTAC, the binding signal with GST-ANAC092(1-176) was found to be 0.46 E-score; in the test with GST-ANAC019 NAC domain, 0.167 E-score; in the test with GST-ANAC055(1-171), 0.0982 E-score; with GST-ATAF1 NAC domain, 0.167 E-score; in test [1], 0.476 E-score; with GST-NST2(1-184), 0.298 E-score. In addition, the binding signal stood at 0.441 E-score with GST-SND1(1-203), 0.0671 E-score with GST-VND3 NAC domain and 0.135 E-score with GST-VND7 NAC domain.
Take CTTCCTTA: the binding signal with GST-ANAC092(1-176) came out at 0.158 E-score; in the test with GST-NTL6(1-168), 0.447 E-score; with GST-ANAC019 NAC domain, 0.0721 E-score; in [1], 0.104 E-score; in the test with GST-NST2(1-184) it was 0.151 E-score; with GST-NTL8 NAC domain, 0.223 E-score. The binding signal worked out at 0.21 E-score with GST-SND1(1-203), 0.0785 E-score with GST-VND3 NAC domain and 0.0845 E-score with GST-WRKY1(266-371).
In the case of TTAAGAAA, the binding signal with GST-ANAC092(1-176) stood at 0.151 E-score; in the test with GST-NTL6(1-168), 0.461 E-score; in the test with GST-ANAC055(1-171) it was 0.0935 E-score; with GST-ATAF1 NAC domain it was 0.195 E-score; in test [1] it was 0.227 E-score; with GST-NST2(1-184), 0.142 E-score. Further, the binding signal was found to be 0.273 E-score with GST-NTL8 NAC domain, 0.367 E-score with GST-SND1(1-203), 0.0817 E-score with GST-VND3 NAC domain and 0.116 E-score with GST-WRKY1(266-371).
With GACACGGC, the binding signal with GST-ANAC092(1-176) is 0.235 E-score; with GST-ANAC019 NAC domain it was 0.42 E-score; with GST-ANAC055(1-171) it was 0.351 E-score; in the test with GST-ATAF1 NAC domain, 0.278 E-score; in test [1], 0.387 E-score; with GST-NAP(1-166), 0.237 E-score. Besides, the binding signal in the test with GST-NTL8 NAC domain was 0.0582 E-score; with GST-SND1(1-203) it was 0.116 E-score; in the test with GST-VND3 NAC domain it was 0.328 E-score; in the test with GST-VND7 NAC domain it was 0.348 E-score.
CGTCAACA: the binding signal in the test with GST-ANAC092(1-176) turned out to be 0.149 E-score; with GST-NTL6(1-168), 0.0991 E-score; in the test with GST-ANAC019 NAC domain it was 0.0912 E-score; with GST-ANAC055(1-171) it was 0.135 E-score; in the test with GST-ATAF1 NAC domain, 0.156 E-score; in test [1], 0.196 E-score. For the same sequence, the binding signal in the test with GST-NAP(1-166) was found to be 0.116 E-score; with GST-NST2(1-184) it was 0.111 E-score; in the test with GST-SND1(1-203), 0.181 E-score; with GST-VND3 NAC domain it was 0.0753 E-score; with GST-WRKY1(266-371), 0.435 E-score.
